High-throughput results as filed in PubChem BioAssay.
ROMK primary: human ROMK K+ channel modulation, primary screen; AID 1918; Tet-inducible ROMK, thallium flux fluorescence; actives lie on both sides; B-score at 10 µM; P48048; hit rate 2% among 130,000;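 active = signal ratio slope over the read window, or its plate-corrected B-score, at least 3 SD from the plate mean, either direction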;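 also: B-score of the F/F0 ratio slope over 7 to 12 s after thallium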
WT yeast gro inh: growth inhibition of WT yeast, mitochondrial fusion screen | inhibition, % at 10 µM | mitochondrial fusion phenotypic screen, WT strain | hit rate 2.1% among 190,000 | AID 1362; in the data active = inhibition above about 58%; tested in S. cerevisiae
INS promoter inh: TRM-6 insulin promoter activity inhibition | AID 1273 | hit rate 0.9% among 130,000 | TRM-6 cells (human fetal islet line), insulin promoter-eGFP reporter, imaging; reporter expression induced with tamoxifen | inhibition, % at 2 µM;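 active = inhibition above the mean plus 3 SD, with well images judged a real hit on visual review, cut at about 60% in these data, passing the limit was not always enough; inconclusive = inhibition over the cutoff but images rejected on review; inactive = inhibition not above the cutoff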
Lmaj promast: reduces viability of Leishmania major promastigotes. inhibition, % at 10 µM. AID 1063. hit rate 9% among 200,000. resazurin fluorescence viability; in the data active = inhibition above about 50%;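 also: promastigotes grown with compound for 44 hours at 28 °C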
Ins promoter up: MIN6 insulin promoter up-regulation; MIN6 insulin promoter-GFP reporter, high-content imaging; hits give high values; z-score at 5 µM; hit rate 0.3% among 190,000; AID 1625;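 active = z-score above 3 at 5 µM with at least 500 cells counted in the well; inconclusive = wells under 500 cells, flagged as cytotoxic or low count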
Cl transport mod: KCC2 (human) Cl- transport modulation | Q9H2X9 | KCC2 cells, thallium flux FluoZin-2 fluorescence | B-score of Tl+ flux slope (higher = more flux/activation; lower = inhibition) at 10 µM | hit rate 2.2% among 190,000;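 active = thallium flux slope and its plate-corrected score both differing from the plate sample mean at a set confidence after two filtering rounds, in either direction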;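 also: slope of fluorescence scaled to starting intensity during 10 to 20 s after thallium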
ROMK retest: retested hit modulating human ROMK potassium channel; shares compounds with ROMK primary; ROMK thallium flux, fluorescence ratio; hits give low values; normalized thallium flux (F/F0 slope) at 10 µM; hit rate 54% among 3,000;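 active = Flux at 10 µM at least 3 SD below or above vehicle control mean in one or both replicates; inconclusive = no clear call, values can overlap the other calls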
A number is an active result; 0 = inactive; ? = inconclusive; - = no result given. Compounds with a hit are over-represented: about 12% of the library has one in this group of screens.

SMILES	ROMK primary	WT yeast gro inh	INS promoter inh	Lmaj promast	Ins promoter up	Cl transport mod	ROMK retest
CCN1/C(=C\c2ccc3cc(C)ccc3[n+]2CC)Sc2cc(C)c(C)cc21	-5	88	0	100	?	0	0.047
C=C(C)CSc1nc(N)c2c(C)c(C)sc2n1	-	0	0	0	0	0	-
NC(=O)C1(N2CCCCC2)CCN(Cc2ccc(F)cc2)CC1	0	0	0	0	0	0	-
Cc1c(C(=O)NC(=S)NCC(C)C)oc2ccccc12	0	0	0	0	-	0	-
CCOC(=O)Cn1cc(Cl)c(=O)c(Cl)c1	0	-	-	-	0	0	-
CS(=O)(=O)c1ccccc1-c1nnc(-c2ccc(Cl)cc2)o1	-	0	0	0	0	0	-
CC(=O)C1(C)OC(N)=C(C#N)C(c2ccccc2)C1(C#N)C#N (stereo not given)	-3.3	0	0	0	0	0	?
c1ccc(Cc2nnc(N3CCCCC3)c3ccccc23)cc1	-2.2	0	-	0	0	0	0.067
O=C(CCc1ccccc1)N1CCN(CCO)CC1	-	0	-	0	0	-	-
CC1CCC2(CC1)NC(=O)N(CC(=O)NCc1ccc3c(c1)OCO3)C2=O (stereo not given)	-	-	-	-	0	0	-
Cc1ccc(C)c(OCC(=O)N/N=C\c2cccn2C)c1	0	0	0	0	0	-	-
CC(C)(C)C(=O)Cn1c(=N)n(Cc2ccccc2)c2ccccc21	-	70	-	58	0	0	0.047
CC(C)NC(=O)/C(C#N)=C/c1ccc(N(C)C)o1	-7.4	-	-	-	-	0	0.047
CCC(CC)C(=O)c1c[nH]c(C(=O)NCCOC)c1	0	0	0	0	0	0	-
Cc1cc(C)nc(Oc2ccc(Br)cc2Br)n1	0	0	-	0	0	0	-
N#Cc1ccc(-c2ccc(F)cc2)nc1Sc1ccc(F)cc1	0	0	-	0	0	-	-
COc1ccc(S(=O)(=O)NCc2ccccc2Cl)cc1OC	-	0	0	0	0	0	0
Cc1ccc2cc(CCNC(=O)C(=O)c3c(C)[nH]c4ccccc34)c(=O)[nH]c2c1	0	0	0	0	0	0	-
O=C(N/N=C/c1ccccc1[N+](=O)[O-])c1ccc2nc[nH]c2c1	0	-	-	-	0	0	-
CCOc1ccc2nc(C)cc(C(=O)O)c2c1	1.9	0	-	0	0	0	0
CN(C)S(=O)(=O)c1ccc2nnn(OCC(=O)NC34CC5CC(CC(C5)C3)C4)c2c1	-	0	-	0	0	0	-
Cc1cc(C)nc(/N=C(\N)Nc2cccc(OCc3ccccc3)c2)n1	-	-	-	-	0	0	0.055
O=C(CSCC(=O)N1CCCCC1)Nc1nc(-c2ccc(Cl)s2)cs1	-	72	-	0	0	0	?
C=CCn1c(O)c(N=Nc2nc3ccccc3c(=O)n2-c2ccccc2)c2ccccc21	0	0	-	0	0	0	-
Cc1ccc(S(=O)(=O)N/N=C/c2cccc([N+](=O)[O-])c2)cc1	-	0	0	0	0	0	-
SMILES	ROMK primary	WT yeast gro inh	INS promoter inh	Lmaj promast	Ins promoter up	Cl transport mod	ROMK retest
O=c1[nH]c(CN2CCN(c3ccc([N+](=O)[O-])cc3)CC2)nc2ccsc12	-3.49	0	0	0	0	0	0.0595
Cc1ccc(-n2nnnc2-c2cnc3ccc(Cl)cc3c2-c2ccccc2)cc1	-	0	0	0	-	0	-
c1ccc2c(-c3ccncc3)c[nH]c2c1	4	0	0	0	0	-	0
Nc1cc(OCC(F)(F)F)cc(OCC(F)(F)F)c1	0	0	-	0	0	0	-
Cc1cc(NC(=O)CCC(=O)N(CC(=O)NC2CCCC2)Cc2cccs2)no1	0	0	0	0	0	0	-
NC(N)=Nc1nc(-c2ccccc2)c2cc(F)ccc2n1	-3.67	0	-	100.0	0	0	0.0599
Cc1ccc(NC(=O)Cc2ncc(C(F)(F)F)cc2Cl)cc1Cl	-	0	0	0	0	0	0.067
Cn1cccc1/C=N/NC(=O)c1sc2ccccc2c1Cl	0	0	-	0	0	0	-
Cc1c(Br)cccc1NC(=O)c1sccc1-n1cccc1	0	0	0	0	-	0	-
CCCCOc1cccc(C(=O)NC(=S)Nc2cccc(NC(=O)c3ccccc3Cl)c2)c1	0	0	0	0	0	0	-
CCOc1ccccc1NC(=O)C(OC(=O)C1CC1)c1ccccc1 (stereo not given)	-	-	-	-	0	0	-
COCCn1nnnc1C(c1cccc(C(F)(F)F)c1)N1CCN(Cc2ccccc2)CC1 (stereo not given)	-3.9	0	0	0	0	0	0.054
CC(C)c1cc(=O)oc2c3c4c(cc12)CCCN4CCC3	-	0	-	0	-	0	0.054
O=C(OCc1cn(-c2ccc(Cl)c(Cl)c2)nn1)c1ccccc1	-	0	0	0	0	0	-
Cc1nnc(-c2cnn(C)c2N)n1Cc1ccccc1	0	0	0	0	-	-	-
O=C(NNC(=O)c1ccccc1-n1cccc1)c1ccc(Cl)cc1	-	0	0	0	-	0	-
COc1cccc(C(=O)NCc2ccc3[nH]c(C)cc3c2)c1	0	0	0	0	0	0	-
NNC(=O)/C=C/c1ccc(Cl)cc1Cl	2.3	0	0	0	0	0	0
COc1ccc(Nc2nc(-c3cccs3)nc3ccccc23)cc1	0	0	0	0	0	0	-
CC(C)CNC(=O)COC(=O)c1ccc(Cl)c(S(=O)(=O)N2CCc3ccccc32)c1	0	0	-	0	0	0	-
C=CCNC(=O)c1c(Cl)cnn1-c1ccc(C)cc1	-	0	-	0	0	0	-
COc1ccc(C2C(C(=O)N3CCOCC3)CCC(=O)N2c2cc(OC)c(OC)c(OC)c2)cc1 (stereo not given)	-	0	0	0	0	0	-
CCCSc1nnc(NC(=O)Nc2ccc(F)cc2)s1	0	0	-	0	0	0	0.062
CCNc1nc(-c2ccc(OC(F)F)cc2)c(C)s1	-4.54	0	-	0	0	0	0.0624
CN(C(=O)/C=C/c1ccco1)c1ccccc1C(=O)O	0	0	-	0	-	0	-
SMILES	ROMK primary	WT yeast gro inh	INS promoter inh	Lmaj promast	Ins promoter up	Cl transport mod	ROMK retest
O=C(NCCC1=CCCCC1)C(=O)NCc1ccccc1	1.17	0	-	0	0	0	0
C/C(CC(=O)NCc1ccc(Cl)cc1)=N\NC(=O)Cc1ccccc1	0	0	0	0	0	0	-
CC(C(=O)N1CCN(C=O)CC1)N1C(=O)c2ccccc2C1=O (stereo not given)	-	0	0	0	0	0	-
CCOCCCNC(=O)CC1Oc2ccc(C)cc2NC1=O (stereo not given)	-	0	0	0	0	0	-
COc1ccc(-c2nc(-c3ccccc3)c(-c3cc([N+](=O)[O-])ccc3C)[nH]2)cc1O	-	0	0	0	0	0	-
CC(NC(=O)C1CCCCC1)C(=O)NC1=NCCS1 (stereo not given)	-	0	0	0	-	0	-
CCCN1Cc2cccc(C(=O)NC(CC(=O)OCC)c3ccc(OC(C)C)cc3)c2C1=O (stereo not given)	0	0	0	0	-	0	-
CC(C)c1ccc(/C=N/NC(=O)c2cccc(S(=O)(=O)N3CCOCC3)c2)cc1	0.8	0	-	0	0	0	0
N=c1n(CCO)c2ccccc2n1CCOc1ccc(Cl)cc1Cl	-	0	-	98	0	-	0.049
